# Results as given in PubChem BioAssay (NCATS).
# Where “and” joins values, the source holds several entries; their conditions need not be identical. Equal entries are not always repeated. Unmarked numbers belong to inactive results. Results filed as inconclusive are left out. Where a call stands in place of a potency, no number is given. Calls of active or inactive are those of the source. Unless noted, the call rests on the fitted dose curve; in most records, active means well fitted curve in the direction sought with a large enough effect; inconclusive means small, poorly fitted or top-dose-only effect, or another doubt; inactive means no such curve, though single readings can be large; an effect the other way counts as inactive or inconclusive.
# Key:
# [1] = Stat Signaling Pathway (AID 446; active means well fitted curve in either direction with a large enough effect, not every such curve was filed as active;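 further: ME-180 cervical cancer cells given 40 pM IL-6 alongside compound; SIE-controlled beta-lactamase reporter measured as 460/530 nm FRET emission ratio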); details: ME-180 (cervical carcinoma) SIE beta-lactamase reporter, IL-6 stimulated, 5 h
# Summary of the method: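 Normalization used AC90 stimulation (300 pM IL-6) and AC90 inhibition (125 nM pan-JAK inhibitor at 40 pM IL-6). The underlying signal is SIE-driven beta-lactamase in ME-180 cells after 5 h IL-6 exposure with compound.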
# [2] = target: Glucocorticoid receptor (Homo sapiens) (UniProt P04150); experiment: GR-GFP Redistribution (AID 450;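 active means compounds whose dose series gives a full or clear partial fitted curve of increased nuclear translocation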; further: potency means the concentration at half of the fitted maximal effect); details: U2OS GR-GFP nuclear translocation, laser cytometry, 2 h
# [3] = target: Glucocorticoid receptor (Homo sapiens) (UniProt P04150); experiment: GR-EFC Redistribution (AID 451; calls by dose curve; further: potency means the concentration at half of the fitted maximal effect); details: CHO-K1 GR-EFC translocation, beta-gal luminescence, 2 h
# Summary of the method: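 CHO-K1 cells expressing nuclear EA and GR-ED fragments of b-gal; compounds titrated up to 46 uM final, 2 h at 37 C. GR nuclear translocation read as complemented b-gal luminescence after 1 h RT detection.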
# [4] = target: Mitogen-activated protein kinase 10 (Mus musculus) (UniProt Q61831); experiment: JNK3 AlphaScreen Assay (AID 530; active means well fitted curve in either direction with a large enough effect, not every such curve was filed as active;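 further: kinase came from lysate of stimulated human HepG2 cells; signal reports phosphorylation of biotinylated GST-cJun 1-79 at Ser73 with 10 µM ATP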); details: JNK3 lysate, c-Jun phosphorylation; series mostly up to 57.1 µM
# Summary of the method: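 HepG2 lysate (IL-1b/TNFa pre-activated) + biotin-GST-cJun 1-79 + anti-pSer73 cJun; cpd titration, 15 min RT; ATP 10 uM start; Tris pH 7.6, MgCl2, DTT, vanadate; beads in EDTA buffer; AlphaScreen.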
# [5] = target: 3',5'-cyclic-AMP phosphodiesterase 4B (Homo sapiens) (UniProt Q07343); experiment: qHTS Assay for Inhibitors of PDE-IV (AID 607; active means well fitted activation curve with a large enough effect in the main read-out, with a control signal flat, not every such curve was filed as active); details: HEK293 ACTOne CNG channel cells, membrane potential fluorescence; series mostly up to 22.9 µM
# Summary of the method: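 HEK293 ACTOne cells with CNG channel (1000/well), endogenous PDE4; membrane potential dye, compounds up to 22.9 uM final. Fluorescence Ex 535/Em 590; RO 20-1724 (100 uM final) as reference.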
# [6] = Cell Viability - N2a (AID 540); details: N2a mouse neuroblastoma cell viability; at 92.2 µM (top of the series);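 further: cells exposed to compound for 40 h at 37 °C; nearly all actives have a fitted effect of over 45% in size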
# Summary of the method: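 N2a mouse neuroblastoma, 1500 cells/well, 5 hr settle; compound 40 hr, 37 °C; CellTiter-Glo 20 min RT; luminescence; Hill-fit AC50.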
# [7] = Cell Viability - NIH 3T3 (AID 541); details: NIH 3T3 cell viability, qHTS; activity change, negative = cytotoxicity: at 92.2 µM (top of the series);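 further: cells exposed to compound for 40 hours; nearly all actives have a fitted effect of over 25% in size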
# Summary of the method: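 qHTS format; 40 hr compound exposure, 37 °C; CellTiter-Glo luminescence (cellular ATP) read-out after 20 min at RT. Decrease in ATP = cytotoxicity; AC50 from standard Hill fit.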
# [8] = Cell Viability - HUV-EC-C (AID 542); details: HUV-EC-C endothelial cell viability, qHTS; series mostly up to 92.2 µM;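 further: cells exposed to compound for 40 hours; nearly all actives have a fitted effect of over 35% in size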
# Summary of the method: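 Luminescent ATP read-out (CellTiter-Glo, 20 min room temperature) after 40 hr compound treatment of HUV-EC-C cells at 37 °C. Concentration-response data fitted with the standard Hill equation to give AC50; tamoxifen and doxorubicin served as positive controls.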
# [9] = Cell Viability - SH-SY5Y (AID 544); details: SH-SY5Y neuroblastoma cell viability; viability change, negative = cytotoxic: at 92.2 µM (top of the series);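 further: cells exposed to compound for 40 hours; nearly all actives have a fitted effect of over 55% in size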
# Summary of the method: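 SH-SY5Y, 1500 cells/well, 5 hr pre-incubation 37 °C; cpd 40 hr 37 °C; CellTiter-Glo 20 min RT; luminescence (ATP) read. qHTS concentration-response, Hill fit → AC50. Tamoxifen, doxorubicin as positive controls.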
# [10] = Cell Viability - Renal Proximal Tubule (AID 545); details: renal proximal tubule cells viability; at 91.7 µM (top of the series) unless noted;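 further: cells exposed to compound for 40 hours; nearly all actives have a fitted effect of over 40% in size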
# Summary of the method: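 Primary rat renal proximal tubule cells (1000/well) were treated with compounds for 40 hr at 37 °C in complete medium. Intracellular ATP was measured by CellTiter-Glo luminescence, and AC50 values came from Hill-equation fits of concentration-response data.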
# [11] = Cell Viability - Mesenchymal (AID 546); details: mesenchymal cells viability, qHTS; series mostly up to 91.7 µM;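 further: cells exposed to compound for 40 hours before reading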
# Summary of the method: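 Human renal mesenchymal cells (glomerulus-derived), 1000 cells/well, 5 hr 37 °C pre-incubation; compound 40 hr, 37 °C; CellTiter-Glo, 20 min RT; luminescence; AC50 via Hill equation.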
# [12] = Cellular Toxicity (caspase-3) HepG2 (AID 654); details: HepG2 caspase-3 activation, luminescence; series mostly up to 92.2 µM;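 further: cells exposed to compound for 16 hours before reading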
# Summary of the method: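 Luminescent Caspase-Glo 3/7 readout after 16 hr compound exposure of human hepatocellular carcinoma HepG2 cells at 37 °C; qHTS concentration-response, normalized DMSO = 0%, 100 uM tamoxifen = 100%; AC50 by standard Hill equation.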
# [13] = Cellular Toxicity (caspase-3) Jurkat (AID 655); details: Jurkat caspase-3 activation, luminescence; caspase-3 activation: at 92.2 µM (top of the series), DMSO = 0%, tamoxifen = 100%;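 further: cells exposed to compound for 16 h at 37 °C before reading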
# Summary of the method: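 Jurkat cells (5000/well) in complete medium were treated with compounds for 16 hr at 37 °C, then Caspase-Glo 3/7 luminescence was read after 20 min at room temperature. Data normalized to DMSO (basal) and 100 uM tamoxifen (100%); AC50 from Hill fit.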
# [14] = Cellular Toxicity (caspase-3) HUV-EC-C (AID 656); details: HUV-EC-C cells, caspase-3 activation (apoptosis), vehicle = 0, 100 µM tamoxifen = 100%; series mostly up to 92.2 µM
# Summary of the method: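 HUV-EC-C endothelial cells, 1000/well, were pre-incubated 5 hr at 37°C, then exposed to compounds for 16 hr at 37°C. Caspase-Glo 3/7 luminescence was read after 20 min at room temperature. AC50 came from Hill fits, normalized to DMSO and 100 uM tamoxifen.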
# [15] = Cellular Toxicity (caspase-3) SHSY5Y (AID 657); details: SH-SY5Y caspase-3 activation; series mostly up to 91.7 µM
# Summary of the method: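 SH-SY5Y human neuroblastoma cells (1500/well) were treated with compounds for 16 h at 37 °C, then Caspase-Glo 3/7 luminescence was read after 1 h at room temperature. Data normalized to DMSO and 10 uM staurosporine; AC50 from Hill fits.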
# [16] = Cellular Toxicity (caspase-3) BJ (AID 658); details: BJ fibroblasts, luminescence, normalized: DMSO 0%, staurosporine 100%; series mostly up to 91.7 µM
# Summary of the method: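 qHTS, BJ fibroblasts, 1000 cells/well; 5 hr preincubation, 16 hr compound, 37 °C; Caspase-Glo 3/7 reagent, 1 hr RT; luminescence. DMSO = 0%, 10 uM staurosporine = 100%. Hill-equation AC50.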
# [17] = Cellular Toxicity (caspase-3) MRC-5 (AID 659); details: MRC-5 cells, luminescence, normalized: DMSO 0%, 10 µM staurosporine 100%; series mostly up to 91.7 µM
# Summary of the method: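 MRC-5 fibroblasts, 1500/well; 16 h cpd, 37 °C; Caspase-Glo 3/7, 1 h RT; lumi read. Norm: DMSO = 0%, 10 uM staurosporine = 100%. Hill-fit AC50 from qHTS conc-response.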
# [18] = Cellular Toxicity (caspase-3) Mesangial (AID 660); details: mesangial cells, normalized: DMSO 0%, 100 µM tamoxifen 100%; series mostly up to 91.7 µM;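 further: combined caspase 3 and 7 activity read by Caspase-Glo luminescence; cells exposed to compound for 16 h before the caspase read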
# Summary of the method: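 Luminescent Caspase-Glo 3/7 readout (aminoluciferin substrate cleavage, 20 min RT) after 16 h compound exposure at 37 °C of normal human mesangial cells. Signal increase normalized between DMSO basal and 100 uM tamoxifen; Hill-equation AC50.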
# [19] = Cellular Toxicity (caspase-3) SK-N-SH (AID 661); details: SK-N-SH caspase-3 activation, qHTS, DMSO as zero, staurosporine as full; series mostly up to 91.7 µM
# Summary of the method: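 Luminescent Caspase-Glo 3/7 read-out after 16 hr compound exposure of SK-N-SH neuroblastoma cells at 37 °C. Signal increase normalized to DMSO (basal) and 10 uM staurosporine (100%); AC50 from Hill equation fits of qHTS concentration-response data.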
# [20] = Cellular Toxicity (caspase-3) H-4-II-E (AID 663); details: H-4-II-E rat hepatoma, scaled: DMSO 0%, 100 µM tamoxifen 100%; at 92.2 µM (top of the series);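 further: cells exposed to compound for 16 hr before readout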
# Summary of the method: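 H-4-II-E rat hepatoma, 1500 cells/well, 5 hr settle at 37 °C; compound 16 hr, 37 °C, complete medium; Caspase-Glo 3/7, 20 min RT; luminescence. DMSO = 0%, 100 uM tamoxifen = 100%; Hill-equation AC50.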
# Sequence of Glucocorticoid receptor (Homo sapiens) (P04150 whole entry, looked up, the tested form may be a part): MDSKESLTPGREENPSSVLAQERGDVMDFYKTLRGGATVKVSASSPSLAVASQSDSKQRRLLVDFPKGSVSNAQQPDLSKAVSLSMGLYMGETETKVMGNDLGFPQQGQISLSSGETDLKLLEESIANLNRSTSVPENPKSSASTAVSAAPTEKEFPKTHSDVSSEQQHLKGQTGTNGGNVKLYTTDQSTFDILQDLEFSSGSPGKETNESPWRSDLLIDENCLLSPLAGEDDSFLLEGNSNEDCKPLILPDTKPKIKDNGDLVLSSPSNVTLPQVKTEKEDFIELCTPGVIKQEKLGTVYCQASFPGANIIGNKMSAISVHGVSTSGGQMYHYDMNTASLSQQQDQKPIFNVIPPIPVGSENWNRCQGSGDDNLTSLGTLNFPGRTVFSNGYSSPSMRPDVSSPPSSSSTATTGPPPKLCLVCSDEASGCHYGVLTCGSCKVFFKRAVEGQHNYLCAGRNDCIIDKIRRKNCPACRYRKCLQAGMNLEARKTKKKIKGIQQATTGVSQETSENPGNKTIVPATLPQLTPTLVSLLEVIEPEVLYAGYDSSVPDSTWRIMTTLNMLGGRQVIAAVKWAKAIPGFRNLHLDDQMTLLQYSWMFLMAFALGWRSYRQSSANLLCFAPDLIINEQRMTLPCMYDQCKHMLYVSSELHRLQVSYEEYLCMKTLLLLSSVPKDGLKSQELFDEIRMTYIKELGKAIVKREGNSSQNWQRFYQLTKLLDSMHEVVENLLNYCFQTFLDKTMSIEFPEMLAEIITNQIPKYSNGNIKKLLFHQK
# Sequence of 3',5'-cyclic-AMP phosphodiesterase 4B (Homo sapiens) (Q07343 whole entry, looked up): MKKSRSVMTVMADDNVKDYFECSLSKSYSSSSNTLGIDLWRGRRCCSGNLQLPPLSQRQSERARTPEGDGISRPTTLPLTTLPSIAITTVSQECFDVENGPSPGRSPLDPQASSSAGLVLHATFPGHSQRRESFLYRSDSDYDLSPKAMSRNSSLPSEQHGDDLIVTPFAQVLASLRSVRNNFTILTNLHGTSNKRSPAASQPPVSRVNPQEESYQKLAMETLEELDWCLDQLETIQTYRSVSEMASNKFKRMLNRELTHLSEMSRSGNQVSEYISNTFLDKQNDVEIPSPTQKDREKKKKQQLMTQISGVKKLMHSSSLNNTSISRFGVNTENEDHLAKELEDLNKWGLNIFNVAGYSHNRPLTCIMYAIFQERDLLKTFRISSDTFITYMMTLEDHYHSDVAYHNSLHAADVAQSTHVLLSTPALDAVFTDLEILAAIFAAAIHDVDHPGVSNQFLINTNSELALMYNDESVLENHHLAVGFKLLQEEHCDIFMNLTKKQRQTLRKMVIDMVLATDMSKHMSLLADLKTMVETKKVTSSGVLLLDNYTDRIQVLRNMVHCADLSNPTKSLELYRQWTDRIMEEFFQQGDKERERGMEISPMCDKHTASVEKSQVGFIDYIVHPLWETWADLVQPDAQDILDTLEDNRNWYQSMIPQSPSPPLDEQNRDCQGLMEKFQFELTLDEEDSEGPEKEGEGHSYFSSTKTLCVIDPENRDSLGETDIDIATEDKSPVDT
smiles,measurement,setting,value
NCC1(CC(=O)O)CCCCC1,"activity, negative = inhibition",[1]; at 17.2 µM (top of the series),-0.102% and 1.2%
same,"activity, negative = inhibition",[1]; at 38 µM (top of the series),-12.4%
same,Potency,[2],> 46 µM and > 20.6 µM
same,Potency,[3],> 46 µM and > 20.6 µM
same,outcome,[4],inactive
same,outcome,[5],inactive
COc1ccccc1N1CCNCC1,"activity, negative = inhibition",[1]; at 38 µM (top of the series),16.4%
same,Potency,[2],> 46 µM
same,Potency,[3],> 46 µM
same,outcome,[5],inactive
c1ccc2c(c1)Nc1ccccc1S2,outcome,[4],inactive
same,"activity change, negative = cytotoxicity",[6],-21.6%
same,"activity change, negative = cytotoxicity",[7],-26.2%
same,outcome,[8],inactive
same,"viability change, negative = cytotoxic",[9],-26%
same,"activity change, negative = cytotoxicity",[10],-25%
same,outcome,[11],inactive
same,Potency,[12],inactive
same,caspase-3 activation,[13],0.561%
same,outcome,[14],inactive
same,Potency,[15],inactive
same,outcome,[16],inactive
same,outcome,[17],inactive
same,outcome,[18],inactive
same,outcome,[19],inactive
same,caspase-3 activation,[20],-0.251%
CCCC(C)(COC(N)=O)COC(=O)NC(C)C (stereo not drawn),"activity, negative = inhibition",[1]; at 17.2 µM (top of the series),5.53%
same,outcome,[4],inactive
same,"activity change, negative = cytotoxicity",[6],4.75%
same,"activity change, negative = cytotoxicity",[7],-2.14%
same,outcome,[8],inactive
same,"viability change, negative = cytotoxic",[9],1.5%
same,"activity change, negative = cytotoxicity",[10],4.58%
same,outcome,[11],inactive
same,Potency,[12],inactive
same,caspase-3 activation,[13],1.39%
same,outcome,[14],inactive
same,Potency,[15],inactive
same,outcome,[16],inactive
same,outcome,[17],inactive
same,outcome,[18],inactive
same,outcome,[19],inactive
same,caspase-3 activation,[20],0.766%
NN=C(N)N,"activity, negative = inhibition",[1]; at 38 µM (top of the series),13% and 15.8%
same,outcome,[4],inactive
same,outcome,[5],inactive
OCCOc1ccccc1,outcome,[4],inactive
same,"activity change, negative = cytotoxicity",[6],-13.3%
same,"activity change, negative = cytotoxicity",[7],-18.9%
same,outcome,[8],inactive
same,"viability change, negative = cytotoxic",[9],-18.2%
same,"activity change, negative = cytotoxicity",[10],-6.83%
same,outcome,[11],inactive
same,Potency,[12],inactive
same,caspase-3 activation,[13],-1.54%
same,outcome,[14],inactive
same,Potency,[15],inactive
same,outcome,[16],inactive
same,outcome,[17],inactive
same,outcome,[18],inactive
same,outcome,[19],inactive
same,caspase-3 activation,[20],-1.74%
Oc1ccccc1-c1ccccc1,outcome,[4],inactive
same,"activity change, negative = cytotoxicity",[6],-8.25%
same,"activity change, negative = cytotoxicity",[7],-15.3%
same,outcome,[8],inactive
same,"viability change, negative = cytotoxic",[9],-9.19%
same,"activity change, negative = cytotoxicity",[10],"-16.3% [at 91.7 µM, primary cells of rat origin]"
same,outcome,[11],inactive
same,Potency,[12],inactive
same,caspase-3 activation,[13],82.5% (active)
same,outcome,[14],inactive
same,Potency,[15],inactive
same,outcome,[16],inactive
same,outcome,[17],inactive
same,outcome,[18],inactive
same,outcome,[19],inactive
same,caspase-3 activation,[20],-0.124%
